This is a sample that favours compounds with a hit; in the whole collection about 19% have one here.
HT1080-NT tox: kills 2HG-producing HT-1080-NT fibrosarcoma cells. AID 686970. HT-1080-NT fibrosarcoma viability, CellTiter-Glo ATP luminescence, 48 h. Potency, µM (doses to about 46.1 µM), inactives show top-dose activity, negative = less viability, actives largely listed as cytotoxic. hit rate 1.6% among 360,000;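 further: NT is the 2HG producing partner of a matched IDH1 knockdown line; potency means the concentration at half of the fitted maximal effect; 0% = DMSO-treated cells and -100% = media-only wells without cells; nearly all actives have a fitted effect of over 55% in size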
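Fibrosarcoma NT cells, 750 per well in 5% FBS RPMI, were exposed to compound for 48 hours. Viability: CellTiter-Glo luminescence.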
TDP1 cell noCPT: qHTS for Inhibitors of human tyrosyl-DNA phosphodiesterase 1 (TDP1): qHTS in cells in absence of CPT | DT40 Tdp1-/- hTDP1 cells, no CPT, ATP luminescence, 48 h | Potency, µM (doses to about 46.2 µM), without a hit: top-dose activity change, negative = growth inhibition, most hits filed as inhibitors | hit rate 15% among 420,000 | AID 686978, 2013; further: potency means the concentration at half of the fitted maximal effect; nearly all actives have a fitted effect of over 55% in size
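No-CPT arm: Tdp1-/-;hTDP1 DT40 cells (400/well) plus compounds, incubated ≥48 hr at 37 °C. Readout CellTiter-Glo luminescence.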
IL-1B inflam inh: inflammasome signaling inhibition, IL-1 beta readout; activity change, % at 57.5 µM; THP-1 LPS/ATP IL-1B secretion, AlphaLISA, 16 h; hits give low values; hit rate 4.7% among 360,000; AID 743279; in the data active means activity change below about -50%; inconclusive means mostly about -30% to -49%
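THP-1 cells pretreated 1 hr with compounds (up to 57.5 uM final), then stimulated with LPS (250 ng/mL final) plus ATP (1.25 mM final); secreted IL-1B measured by AlphaLISA after 16 hr, decreased signal indicating inhibition.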
HT1080 IDH1KD tx: toxicity to HT-1080 IDH1 knockdown cells (counter line) | HT-1080 IDH1 knockdown viability, ATP luminescence, 48 h | Potency, µM (series often up to 46.1 µM), inactives show at the highest dose activity, negative = toxicity, actives largely listed as cytotoxic | hit rate 2% among 360,000;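 further: potency means the concentration at half of the fitted maximal effect; 0% = DMSO wells and -100% = cell-free medium wells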
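Cytotoxicity counter-line: IDH1KD HT-1080, 48 h, CellTiter-Glo. Curves classed by r2, magnitude and activity.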
DT40 TDP1 CPT: growth inhibition of DT40 Tdp1-/-;hTDP1 cells with camptothecin (screen for TDP1 inhibitors); chicken DT40 Tdp1-/-;hTDP1 cells + 20 nM CPT, ATP luminescence, 48 h; Potency, µM (doses to about 46.2 µM), without a hit: at the top dose activity change, negative = growth inhibition, most hits filed as inhibitors; hit rate 12% among 420,000; AID 686979; further: potency means the concentration at half of the fitted maximal effect; nearly all actives have a fitted effect of over 55% in size
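Chicken DT40 Tdp1-/- cells complemented with human TDP1, 400 cells/well, exposed to compounds plus 20 nM camptothecin for at least 48 h at 37 C; viability read as ATP content by CellTiter-Glo luminescence.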
Starred values were filed as active, the others as inactive; ? = inconclusive; / = no result shown; [ ] = remark or other dose. Unless noted, the call rests on the fitted dose curve; in most records, active means well fitted curve in the direction sought with a large enough effect; inconclusive means small, poorly fitted or top-dose-only effect, or another doubt; inactive means no such curve, though single readings can be large; an effect the other way counts as inactive or inconclusive. Unless noted, on the % scale 0 is the no-effect control and ±100 the full control effect.

SMILES | HT1080-NT tox | TDP1 cell noCPT | IL-1B inflam inh | HT1080 IDH1KD tx | DT40 TDP1 CPT
CCOC(=O)CC(=O)Nc1ccsc1C(N)=O | 15.8% | -22.0% | 5.4 | 3.9% | 0.7%
Cn1c(SCC(=O)Nc2ccc(Br)cn2)nnc1C1CC1 | 6.1% | 10.9% | 0.0 | 15.9% | 14.2%
Cc1ccc(Cl)cc1N1CCN(C(=S)NCc2ccco2)CC1 | ? | 18.4µM* | -82.4* | -28.2% | -7.2%
COC(=O)C1=C(C)N(C)C(C)=C(C(=O)OC)C1c1ccccc1C | -4.4% | ? | -1.1 | -6.5% | ?
Cc1ccc(C(=O)NC(=S)Nc2ccccc2N2CCCC2)cc1[N+](=O)[O-] | -18.2% | 18.4µM* | -18.6 | -25.4% | 16.4µM*
Cc1cc(OCC(=O)NCc2ccncc2)ccc1Cl | 2.0% | -20.5% | 0.0 | -13.8% | 10.5%
CCCCN1CC(Br)C(=O)NC1=O (configuration not stated) | 11.6% | 18.4µM* | -10.0 | 9.9% | 14.6µM*
CC(C)(C)c1[nH]nc2c1C(c1cccnc1)C(C#N)=C(N)O2 (configuration not stated) | 8.0% | -8.6% | ? | 3.2% | -2.3%
CCOC(=O)c1cc(-c2ccc(Cl)cc2)nc2c1c(C)nn2CCC#N | 2.7% | ? | ? | 1.9% | ?
Cc1cc(C(=O)Nc2ccc(N3CCOCC3)cc2)c2ccccc2n1 | -0.7% | -16.3% | 7.1 | -2.6% | 4.4%
CCn1cc(CN2Cc3ccccc3OC(c3ccccc3OC)C2)c(C)n1 (configuration not stated) | / | ? | / | / | -7.8%[9.04 µM]
COc1ccc(N2C(c3ccsc3)=Cc3cc4c(cc3C2c2c[nH]c3ccccc23)OCO4)cc1 (configuration not stated) | 20.6µM* | 23.1µM* | -6.3 | ? | ?
COc1ccccc1-c1cnc(C(O)c2ccc(CN3CCCC3)cc2)[nH]1 (configuration not stated) | -12.2% | -14.8% | -4.0 | 0.0% | -3.5%
Cc1nnc(N2CCCC(C(=O)NCCc3ccccc3)C2)c2nn(-c3ccccc3)c(C)c12 (configuration not stated) | / | 18.4µM* | / | / | ?
CCN(CC(=O)Nc1c(F)cccc1F)C(=O)c1cc(S(=O)(=O)NCc2ccccc2)ccc1C | -8.1% | -12.4% | -10.3 | -2.1% | ?
Cc1ccc(CN(Cc2ccco2)C(=O)COc2ccccc2C)cc1 | / | 16.4µM* | / | / | 20.6µM*
CCOC(=O)N1CCN(c2cc(N3CCN(CC)CC3)c(F)cc2[N+](=O)[O-])CC1C (configuration not stated) | -0.2% | ? | ? | ? | 20.6µM*
CC(O)Cc1nsc(NC(=O)c2ccc(Br)o2)n1 (configuration not stated) | 4.3% | 2.31µM* | 7.0 | 2.3% | 4.11µM*
Cc1ccc(CNC(=O)Cn2cnc(S(=O)(=O)N3CCC(C)CC3)c2)o1 | 15.1% | 30.0% | 9.2 | 2.0% | -0.2%
COc1ccc(OCCCC(=O)OCC(=O)N2CCN(S(=O)(=O)c3ccc(C)cc3C)CC2)cc1 | 10.4% | ? | 12.5 | -0.1% | -17.9%
CCOC(=O)C1(CCCc2ccccc2)CCN(Cc2cnn(C)c2)CC1 | -21.2% | ? | -12.3 | -5.3% | ?
COc1ccc2c(c1)c(CCNNC(=O)C(C)(C)C)c(C)n2C(=O)c1ccc(Cl)cc1 | 6.6% | 16.4µM* | ? | -7.2% | 23.1µM*
COc1cc(NC(=S)NC(=O)c2c(OC)cccc2OC)ccc1NC(=O)c1cccs1 | -5.0% | 9.2µM* | 17.4 | -1.9% | 10.3µM*
O=C(NC1CCCCCCC1)c1ccc2c(c1)N(Cc1ccc(F)cc1)C(=O)CS2=O (configuration not stated) | -27.5% | ? | -4.2 | ? | ?
Nc1ccc(C=C2C=Cc3ccccc32)cc1 | -13.3% | 0.6% | -74.4* | -9.1% | 4.1%
SMILES | HT1080-NT tox | TDP1 cell noCPT | IL-1B inflam inh | HT1080 IDH1KD tx | DT40 TDP1 CPT
Cc1ccc(NC(=O)CCCc2ccccc2)nc1 | -3.9% | -8.8% | -14.8 | -2.4% | -3.2%
CCCCOc1ccccc1C1C(C(=O)OC)=C(C)N(C)C(C)=C1C(=O)OC | 5.8% | 23.1µM* | -16.5 | -2.8% | ?
CCOc1ccccc1NC(=O)c1ccc2oc(=O)c(S(=O)(=O)c3ccc(F)cc3)cc2c1 | / | -19.3% | / | / | -0.1%
Fc1ccc(CCNC(=S)Nc2ccc(F)c(Cl)c2)cc1 | ? | ? | -82.9* | ? | 18.4µM*
CC(C)CNC(=O)c1cc([N+](=O)[O-])ccc1N1CCOCC1 | -0.1% | -14.7% | 0.0 | -10.0% | 0.2%
Nc1ccc(N2CCCCC2)cc1N1CCCCC1 | ? | ? | ? | -17.5%[9.24 µM] | ?
Cc1ccc(C(OCC(O)CNC(CO)C(O)c2ccc([N+](=O)[O-])cc2)c2ccccc2)cc1 (configuration not stated) | 20.6µM* | 14.6µM* | -84.3* | ? | ?
COc1cccc(CN2CCNC(=O)C2CC(=O)N(C)CC2CCOCC2)c1OC (configuration not stated) | 14.3% | 6.8% | 10.6 | 15.3% | 1.5%
Fc1ccc(CNc2nc(-c3cccnc3)nc3ccccc23)cc1 | -29.5% | 18.4µM* | -68.6* | ? | ?
CC1=C(C(=O)Nc2cccc(C(F)(F)F)c2)C(c2ccccn2)n2ncnc2N1 (configuration not stated) | / | -24.1% | / | / | -19.4%
COc1cccc(CC2(CO)CCCN(Cc3ccc(C)s3)C2)c1 (configuration not stated) | 1.8% | ? | -6.2 | -14.3% | -17.8%
COc1ccc(CC(=O)NCC2CCCN(Cc3cc(OC)cc(OC)c3)C2)cc1 (configuration not stated) | 1.2% | -12.1% | -50.4* | -0.9% | -21.3%
